Measurements taken from PubChem BioAssay AID1159580 (chemical genetic matrix, 2015).
“And” between values parts separate entries of the source, which are not always exact repeats. Identical values can stand only once. In all, about 5,500 compounds went through this assay and about 2,000 (36%) were called active. About 18% were inconclusive and are not listed. Cut-off read from the data, not from the text of the source: active = normalized growth mostly below about 0.91 (no sharp cut-off); inconclusive = no clear call, values can overlap the other calls; inactive = mostly above about 0.92. The list shows a part of the results.

Assay: chemical genetic growth profiling, strain panel (AID 1159580);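 note: tested at 20 µM; growth read once vehicle control cultures reached saturation at 30 °C; 1 = growth at the plate median or of vehicle wells; lower values mean less growth of the strain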
Details: S. cerevisiae deletion strains, growth OD

Measured: normalized growth

Nc1c(Br)cc(Br)cc1CNC1CCC(O)CC1 (centres undefined)
inactive: locus YAL021C, strain ccr4, active compounds read low 1.01 | locus YAL026C, strain drs2, active compounds read low 0.968 | locus YAL030W, strain snc1, active compounds read low 1.01 | locus YBL061C, strain skt5, active compounds read low 1.02 | locus YBR009C, strain hhf1, active compounds read low 1.03 | locus YBR021W, strain FUR4, active compounds read low 0.996 | locus YBR023C, strain chs3, active compounds read low 1.01 | locus YBR171W, strain sec66, active compounds read low 1.02 | locus YBR229C, strain ROT2, active compounds read low 1.01 | locus YBR231C, strain swc5, active compounds read low 1.01 | locus YBR279W, strain paf1, active compounds read low 1.01 | locus YCL011C, strain gbp2, active compounds read low 1.02 | locus YCL016C, strain dcc1, active compounds read low 1.01 | locus YCL029C, strain bik1, active compounds read low 1 | locus YCL061C, strain MRC1, active compounds read low 1.02 | locus YCL069W, strain vba3, active compounds read low 1.02 | locus YCR088W, strain abp1, active compounds read low 1.02 | locus YDL005C, strain med2, active compounds read low 1.02 | locus YDL035C, strain GPR1, active compounds read low 1.01 | locus YDL040C, strain nat1, active compounds read low 0.992 | locus YDL074C, strain BRE1, active compounds read low 1.01 | locus YDL101C, strain DUN1, active compounds read low 1.02 | locus YDL134C, strain PPH21, active compounds read low 1.01 | locus YDL185W, strain tfp1, active compounds read low 0.996 | locus YDL192W, strain arf1, active compounds read low 0.995 | locus YDR001C, strain nth1, active compounds read low 1.01 | locus YDR069C, strain doa4, active compounds read low 0.985 | locus YDR101C, strain arx1, active compounds read low 0.985 | locus YDR137W, strain rgp1, active compounds read low 0.949 | locus YDR150W, strain NUM1, active compounds read low 1 | locus YDR159W, strain sac3, active compounds read low 0.997 | locus YDR162C, strain NBP2, active compounds read low 1.01 | locus YDR195W, strain ref2 1 | locus YDR297W, strain sur2, active compounds read low 0.982 | locus YDR318W, strain mcm21, active compounds read low 1 | locus YDR334W, strain swr1, active compounds read low 1.02 | locus YDR335W, strain msn5, active compounds read low 0.992 | locus YDR388W, active compounds read low 1.01 | locus YDR392W, strain spt3, active compounds read low 0.966 | locus YDR502C, strain sam2, active compounds read low 0.991 | locus YEL003W, strain gim4, active compounds read low 1.01 | locus YEL037C, strain rad23, active compounds read low 1.02 | locus YEL061C, strain CIN8 (second series), active compounds read low 1.02 | locus YEL061C, strain CIN8, active compounds read low 1.01 | locus YER015W, strain faa2, active compounds read low 1.02 | locus YER016W, strain bim1, active compounds read low 1 | locus YER110C, active compounds read low 1 | locus YER111C, strain swi4, active compounds read low 1.02 | locus YER155C, strain BEM2 (second series), active compounds read low 0.992 | locus YER155C, strain BEM2, active compounds read low 1.01 | locus YER167W, strain BCK2, active compounds read low 1.02 | locus YFR010W, strain ubp6, active compounds read low 1.03 | locus YGL078C, strain dbp3, active compounds read low 0.98 | locus YGL086W, strain mad1, active compounds read low 0.996 | locus YGL167C, strain pmr1, active compounds read low 1 | locus YGL173C, strain kem1, active compounds read low 1.03 | locus YGL227W, strain vid30, active compounds read low 1.01 | locus YGL240W, strain doc1, active compounds read low 0.981 | locus YGL248W, strain PDE1, active compounds read low 0.997 | locus YGL253W, strain hxk2, active compounds read low 1.01 | locus YGR078C, strain PAC10, active compounds read low 0.994 | locus YGR135W, strain pre9, active compounds read low 0.984 | locus YGR252W, strain gcn5, active compounds read low 0.955 | locus YHR013C, strain ard1, active compounds read low 1.02 | locus YHR027C, strain rpn1, active compounds read low 1 | locus YHR030C, strain SLT2, active compounds read low 1 and 1.04 | locus YHR079C, strain IRE1 (second series), active compounds read low 1.01 | locus YHR079C, strain IRE1, active compounds read low 1.03 | locus YHR094C, strain hxt1, active compounds read low 0.998 | locus YHR129C, strain ARP1, active compounds read low 1.01 | locus YHR142W, strain chs7, active compounds read low 1.02 | locus YHR200W, strain rpn10, active compounds read low 0.999 | locus YIL066C, strain RNR3, active compounds read low 1 | locus YIL073C, strain SPO22, active compounds read low 1.04 | locus YIL125W, strain kgd1, active compounds read low 0.999 | locus YIR030C, strain dcg1, active compounds read low 0.997 | locus YJL092W, strain hpr5, active compounds read low 1.02 | locus YJL095W, strain BCK1 (second series), active compounds read low 0.98 | locus YJL095W, strain BCK1, active compounds read low 0.973 and 1.04 | locus YJL115W, strain asf1, active compounds read low 1.02 | locus YJL129C, strain trk1, active compounds read low 1.02 | locus YJL134W, strain LCB3, active compounds read low 1.01 | locus YJL154C, strain vps35, active compounds read low 1.02 | locus YJL164C, strain tpk1, active compounds read low 1.01 | locus YJL166W, strain qcr8, active compounds read low 1.02 | locus YJL168C, strain set2, active compounds read low 1 | locus YJL187C, strain SWE1 (second series), active compounds read low 0.993 | locus YJL187C, strain SWE1, active compounds read low 0.988 | locus YJR043C, strain POL32, active compounds read low 1.02
